The values that follow come from article PMC12864922, “TDP-43 directly inhibits mRNA accumulation in neurites through modulation of mRNA stability”.

Whole data set: some 9,900 sequences, median “r (bound/input frequency ratio)” near 0.7, cut for the highest 2% near 6.5. The list comes from a sample in which the highest values are over-represented; it also holds similar and randomly drawn sequences.

B1: ENSMUSG00000004113.139|Cacna1b|48:52;226:230 (ssRNA)
RNA: GGGAGUUCUACAGUCCGACGAUCGCUUCGAUAUCCGCAUGCUACACCAGUGAUCUCACGUCUCUUGUGGUCUUGGAGUCAAAUAGCACAUCAUACUAGAGAUGCGCUCAAGGGCCUGCCUUUCACCUACACUGUCACCAUAACAGGGACCAAAUCUGGAGGAUGUCCUUGCUGUUGAUUCUGGUUUUCAGUCACAACACUUUCACUGUUUGUCAUUUCUAUGUAGUUGAUCUAGAAAAAGCAGAAAUCAAAACAGGAAAGGAAAUGUUACACAAACUUUAAAAAAAAAGUCAACAUGUAGGAACUCUUGCGGUCGCACUAGUGUGGAAUUCUCGGGUGUCAAGG
B2: ENSMUSG00000031028.90|Tub|13:17;146:150 (ssRNA)
RNA: GGGAGUUCUACAGUCCGACGAUCGCUUCGAUAUCCGCAUGCUAGGCACUCAAGCUCAUACUAGAAAAAGCUCUGGUGGUCAGCAGAAAGCACUCCCACUUCAAAAGGGCCCAUUAGGCCCAAAGGGGGUUAGGAGUGGUAGGGAUAGGUGCGUGGCAGGUCCCUGCUAGGAUUGCAGGGGCCUGGCCAACACAAUUAGCUGGAGGCUUAGAAUGCUAGCUCAUUUGUUGCUACAGAUUUGCCCAGUGCUUGCACACGUAAGAACCCAGCUCUCAAGGCCAAAUAUCUGAGUGGAUGGGGAUGACUCUUGCGGUCGCACUAGUGUGGAAUUCUCGGGUGUCAAGG
B3: ENSMUSG00000061578.112|Ksr2 (ssRNA)
RNA: GGGAGUUCUACAGUCCGACGAUCGCUUCGAUAUCCGCAUGCUAACCCUUCUCCCAUUUUGUAAGAACACUGUUCUAACUCACCUCAUGCCCACGCUACCCUGGGCAACUGGAGAACACCAUAGCGUUUCAGCUGAUGUGACAUUUGGUGUGACCUUUACCAGUUCACCAUCAUUCAUGGCUUCCCCCAAAGUCCCGAGUCCUGAGAACCGGGGCUGUGGCAAGAGAGUUCUGGUGUGUUCUCUCUGUGGGGCUAGCAAUGCCGGGGUUAAGUUCUCCCUCGGUGAUGGAGACGGUCCUGGGUACUCUUGCGGUCGCACUAGUGUGGAAUUCUCGGGUGUCAAGG
B4: ENSMUSG00000090935.58|Synj2bp (ssRNA)
RNA: GGGAGUUCUACAGUCCGACGAUCGCUUCGAUAUCCGCAUGCUACACAGGUUACCAGUGCAGAAUGGACCUAUAGUACAUCGAGGUGAAGGAGAGCCAAGUGGAGUUCCUGUAGCUAUGGUGCUGCUACCAGUGUUUGCCCUCACCAUGGUAGCAGUUUGGGCCUUCGUGAGAUACCGAAAGCAGCUUUGAAAUGCUUGCUGUCUUCCAGUGUGUCCAAUGAACUCUCUCUCUCACUCACCAUCUCUGACAUCCUCCCAUAUUCUUUCUCCUCCACAUAGCCAAUACAAGAUUUAAAGUGACUGCUCUUGCGGUCGCACUAGUGUGGAAUUCUCGGGUGUCAAGG
B5: ENSMUSG00000042529.499|Kcnj12 (ssRNA)
RNA: GGGAGUUCUACAGUCCGACGAUCGCUUCGAUAUCCGCAUGCUACUGGACCAUGUACAGGGCUCCCUGGGGCUUGUCCUCAGGGGCAGAGAAGGACAUGGUGGCAGCAGCACUGAGAACAGGAGCAUGGCCUCUCUCAGACCCCAGGGCAGUCAUUCAGUCUUUUCCAUGGACACUCCCCACCGCUCCACAUACUGCCUCCGCCUCAUUCUUGGGCUCUUCCUGCCUUGCUGUCUUUCCUUCCACACAGAAGCACCAAGCAUCAUCCAUUCCCAUAGGCAAGCCCAGGGCACUCCCAGAGCUCCCUCUUGCGGUCGCACUAGUGUGGAAUUCUCGGGUGUCAAGG
B6: ENSMUSG00000061578.701|Ksr2 (ssRNA)
RNA: GGGAGUUCUACAGUCCGACGAUCGCUUCGAUAUCCGCAUGCUAUACUCCCAGAUCUGGGGUGAUCUCUUGAGGUGCCUUCCUGUAGUCUCUUGUGUCAUCUUCUUCUAAGACCACUAAUAACACCGCCUUUCUCCUUGAUCCGGGCCUCAGACCUCUUCAGAGAUUCUUUCUCUGAAUGUACGUGGGGGACUCCAACAGAUGUUGGGAGAAGACUCAAUAUGAGCAUACGGGGUCAUUGUUCAAUCCUGUAUCAAGACCUUGGAGUUGUCUAAGGCUGUGGGUUUUAAAUACCUGCUGCAGGCCUCUUGCGGUCGCACUAGUGUGGAAUUCUCGGGUGUCAAGG
B7: ENSMUSG00000032194.16|Kank2 (ssRNA)
RNA: GGGAGUUCUACAGUCCGACGAUCGCUUCGAUAUCCGCAUGCUACAGCCACAAGCCACGCAUCAAACCGUCCCUCCUCCAUCCCUCUGUCCCAUUCUGCCUCGGCAUUCCUCAGCCCCUGAACUUCCCUGAGGGAGCCCUGACAUCUACCAGGCUCAAGCUCCUGGAAGCCUUUCCCAGCACCCUGGGUUCAAAGCCAGAAAGCCAAGCUACAUUCUCCUCCCAGUUGGCACCAGUUGACAACGCCUUGGGUGUGGGUUUCUUGUAAAGAACAUAGAGAACAAUCAGCCGGCAAUUAUGGGAGGCUCUUGCGGUCGCACUAGUGUGGAAUUCUCGGGUGUCAAGG
B8: ENSMUSG00000034801.130|Sos2 (ssRNA)
RNA: GGGAGUUCUACAGUCCGACGAUCGCUUCGAUAUCCGCAUGCUAGGCACUGAGAGGAGCCAGCGCUCGAGGGCGUUCUCACGCCUGACUGAUAGAUACCUUUUUAGGGUGAUGAACUUACACAGAUGCAGAAGAUAUGGGGUGGUGGUCCUGGGUUUUAACCCUCUGACCGUCUUCUAGCUUCUAAUUUUGUUUGGUUUUUACAUCUAGGAGACUUAGGAAUAAUACCCACUGUUCUUAAACUCUUUGAGACCAUGUCUUAAAUGUCAGUAUUUGCUGCUGAAGACAAAAACGGAAAAUAGAAUCUCUUGCGGUCGCACUAGUGUGGAAUUCUCGGGUGUCAAGG
B9: ENSMUSG00000031028.491|Tub (ssRNA)
RNA: GGGAGUUCUACAGUCCGACGAUCGCUUCGAUAUCCGCAUGCUACACCCUUUUAAAUGAACAUGGGGUGGUGAUGGUGCCUUAACAAUCUUGACACUAAGGUGAAGCAAGCAAGUAAGGUGUGUGCCUCUGGGAAGACAGGAGUCGGAAGCCAAGGUGUGUGGCAACAGUCUGGAAGAGAGCUUUUGGUAAUCAUACCGUCUUCAGUGACAAGGCAACAAUGCUGUAAAGUGGGUUUGUUUGGUUUUGUUUUUUCUUUCUCUUUUAUGGAAAUGGCAGGUCUAUUUGCCUCAAACGUUAUGUAGCUCUUGCGGUCGCACUAGUGUGGAAUUCUCGGGUGUCAAGG
B10: ENSMUSG00000028439.153|Fam219a (ssRNA)
RNA: GGGAGUUCUACAGUCCGACGAUCGCUUCGAUAUCCGCAUGCUACUGUGCCCCAUUGCCAUUUCACCCUAGCUCAAAGUCCAGGAGCCAGGCUUCCAGAAAGGCUCUUCAAGAGCAAGCUUAAGGAAAUACAGUGAGCCAAGUGGCUGUAUGAUAUGGUAUGGUAUGGUAUGGUAUGGUAUGGUAUGGUAUGCACAUGUGUGUGCAUGUGUGUGUGCCUGUGUGUGUGCGUGUGCGUGUGUGUAUGUGUGUGCGUGUGUGUGUGUGUGUGUUGUACCCGAGUGUGUGUUGAGCCUAUCUGUCCACUCUUGCGGUCGCACUAGUGUGGAAUUCUCGGGUGUCAAGG
B11: ENSMUSG00000028439.155|Fam219a (ssRNA)
RNA: GGGAGUUCUACAGUCCGACGAUCGCUUCGAUAUCCGCAUGCUAGCCAUUUCACCCUAGCUCAAAGUCCAGGAGCCAGGCUUCCAGAAAGGCUCUUCAAGAGCAAGCUUAAGGAAAUACAGUGAGCCAAGUGGCUGUAUGAUAUGGUAUGGUAUGGUAUGGUAUGGUAUGGUAUGGUAUGCACAUGUGUGUGCAUGUGUGUGUGCCUGUGUGUGUGCGUGUGCGUGUGUGUAUGUGUGUGCGUGUGUGUGUGUGUGUGUUGUACCCGAGUGUGUGUUGAGCCUAUCUGUCCAGGGAACCAGAUUCUCUUGCGGUCGCACUAGUGUGGAAUUCUCGGGUGUCAAGG
B12: ENSMUSG00000028439.154|Fam219a (ssRNA)
RNA: GGGAGUUCUACAGUCCGACGAUCGCUUCGAUAUCCGCAUGCUACCCAUUGCCAUUUCACCCUAGCUCAAAGUCCAGGAGCCAGGCUUCCAGAAAGGCUCUUCAAGAGCAAGCUUAAGGAAAUACAGUGAGCCAAGUGGCUGUAUGAUAUGGUAUGGUAUGGUAUGGUAUGGUAUGGUAUGGUAUGCACAUGUGUGUGCAUGUGUGUGUGCCUGUGUGUGUGCGUGUGCGUGUGUGUAUGUGUGUGCGUGUGUGUGUGUGUGUGUUGUACCCGAGUGUGUGUUGAGCCUAUCUGUCCAGGGAACCUCUUGCGGUCGCACUAGUGUGGAAUUCUCGGGUGUCAAGG
B13: ENSMUSG00000058297.516|Spock2|37:41 (ssRNA)
RNA: GGGAGUUCUACAGUCCGACGAUCGCUUCGAUAUCCGCAUGCUAAUCUUACCCCCAGUGUUCCACAGGAGUCGUGACCACCACACAUGGGUGGGCACAGGUCUGCCUUGCUCCAGCCCCCUCCCUUGGUUUCUGUUGGUACCCAUUUGGCUUUUAUCUGCUUUCUGCUUCACCACUAAGUGCGUAGGUGGGGUCUUUUGAUAUCGGCUCCCCAAAGCCCAAGCCCACAGCCCUAGGAGAGAACCAGGGGCCCAUCUUUGACACCUGGGCCAUCACGAGCCCUCCCGCCUGCAGUUGUCCUAGGGCUCUUGCGGUCGCACUAGUGUGGAAUUCUCGGGUGUCAAGG

For this assay, the target named is TDP-43 (Homo sapiens, UniProt Q13148 1-414). The experiment in a line: RNA Bind-n-Seq with designed 260-mer pool; 25 mM Tris-HCl, 150 mM KCl, 3 mM MgCl2, BSA (printed 500 mg/mL), 20 units/mL SUPERase IN; pH not stated; 500 nM RNA pool, 1 h, 4 C; TDP-43 5, 50, 500 nM; high values mean tight binding. The settings on record: protein: recombinant; tags: SBP (GST cleaved off with PreScission; pGEX-GST-SBP). The essentials: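 In 25 mM Tris-HCl, 150 mM KCl, 3 mM MgCl2, BSA and SUPERase IN, 500 nM of an in vitro-transcribed 260-nt 3′ UTR oligo pool was incubated for 1 h at 4 °C with SBP-tagged TDP-43 (5, 50 or 500 nM) captured on streptavidin beads. RNA remaining after washes was biotin-eluted, reverse transcribed, PCR-amplified and sequenced. Binding, R, is the bound-sample abundance of each oligo, normalized to mapped reads, divided by its abundance in input. Each duplicate used a separate, independent protein batch.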
Chain of TDP-43 (Q13148 whole entry): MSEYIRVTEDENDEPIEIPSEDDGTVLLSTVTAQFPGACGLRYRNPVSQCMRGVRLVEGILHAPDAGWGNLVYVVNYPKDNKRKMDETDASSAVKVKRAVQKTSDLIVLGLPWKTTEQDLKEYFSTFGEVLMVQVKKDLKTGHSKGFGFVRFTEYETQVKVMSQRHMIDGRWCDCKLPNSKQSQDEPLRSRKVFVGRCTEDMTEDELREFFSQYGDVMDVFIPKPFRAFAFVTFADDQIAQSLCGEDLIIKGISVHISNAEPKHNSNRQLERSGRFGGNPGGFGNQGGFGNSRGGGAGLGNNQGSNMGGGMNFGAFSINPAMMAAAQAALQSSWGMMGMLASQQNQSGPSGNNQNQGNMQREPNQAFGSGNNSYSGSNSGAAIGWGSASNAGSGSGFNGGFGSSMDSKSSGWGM
As for B1, the binding signal is 0.174 R (bound/input frequency ratio). On to B2, for which the binding signal is 1.27 R (bound/input frequency ratio).

Regarding B3, the binding signal was 0.565 R (bound/input frequency ratio).

Consider B4, for which the binding signal is 1.69 R (bound/input frequency ratio).

Regarding B5, the binding signal is 1.51 R (bound/input frequency ratio). To B6 belongs 0.292 R (bound/input frequency ratio); to B7, 1.15 R (bound/input frequency ratio); to B8, 0.376 R (bound/input frequency ratio).

For B9, the binding signal is 1.97 R (bound/input frequency ratio). In the case of B10, the binding signal is 6.09 R (bound/input frequency ratio).

For the molecule B11, the binding signal was 7.8 R (bound/input frequency ratio).

Consider B12, for which the binding signal was 7.96 R (bound/input frequency ratio).

As to B13, the binding signal was 0.797 R (bound/input frequency ratio).
